Measurements as given in PubChem BioAssay (NCI).
Compounds without any hit were thinned out: in the full panel of roughly 79,000, 15% have a hit. The source made the active and inactive calls. No stated cut-off is given here; in the data, active means growth inhibition above about 70%; inactive means the rest.

How the values were obtained:
[1] = NCI Yeast Anticancer Drug Screen. Data for the rad52 strain (AID 147);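 further: 0% = growth of vehicle-treated control cultures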; settings: S. cerevisiae rad52 mutant growth inhibition, stronger effect = higher value
Summary of the method: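 Here a repair-compromised yeast strain receives each compound; its growth is then quantified and normalised to vehicle-only controls.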

[2] = NCI Yeast Anticancer Drug Screen. Data for the wt1 strain (AID 149);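 further: 0% = growth of vehicle-treated wt1 cultures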; settings: S. cerevisiae wt1 strain (SPY 50644) growth inhibition, stronger effect = higher value
Summary of the method: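 The wt1 strain was treated with compounds, and growth was compared with vehicle-treated cultures to give inhibition.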

[3] = NCI Yeast Anticancer Drug Screen. Data for the rad50EPP+ strain (AID 151);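 further: 0% = growth of vehicle-treated control cultures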; settings: S. cerevisiae rad50 mutant strain, stronger effect = higher value
Summary of the method: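 Read-out is yeast growth inhibition relative to vehicle; cells used were the rad50EPP+ strain.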

[4] = NCI Yeast Anticancer Drug Screen. Data for the rad50 strain (AID 155);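 further: 0% = growth of vehicle-only cultures of the same strain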; settings: S. cerevisiae rad50 strain growth inhibition, stronger effect = higher value
Summary of the method: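 Cells are treated with compound, grown, and their growth is then scored against vehicle-only cultures of the same repair-deficient yeast strain.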

[5] = NCI Yeast Anticancer Drug Screen. Data for the mec2-1 strain (AID 157); settings: S. cerevisiae mec2-1 strain, stronger effect = higher value
Summary of the method: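 Using mec2-1 yeast: add compound, measure growth, express inhibition versus vehicle-treated cultures.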

[6] = NCI Yeast Anticancer Drug Screen. Data for the rad14 strain (AID 159);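 further: 0% = growth of vehicle-treated control cultures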; settings: S. cerevisiae rad14 strain growth inhibition, stronger effect = higher value
Summary of the method: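 Readout: yeast growth inhibition, referenced to vehicle-only cultures. Strain bears a defined alteration in DNA damage repair.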

[7] = NCI Yeast Anticancer Drug Screen. Data for the sgs1 mgt1 strain (AID 161);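 further: 0% = growth of cultures given vehicle only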; settings: S. cerevisiae sgs1 mgt1 strain, stronger effect = higher value
Summary of the method: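 This yeast growth screen uses a strain with defined DNA-repair lesions; compound-treated growth is compared with vehicle-treated growth.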

[8] = NCI Yeast Anticancer Drug Screen. Data for the CLN2oe strain (AID 163);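 further: 0% = growth of vehicle-only control cultures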; settings: S. cerevisiae CLN2oe strain, stronger effect = higher value
Summary of the method: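 Whole-cell yeast growth assay. A strain engineered for altered cell-cycle control received compound, and inhibition relative to vehicle-treated cultures was recorded.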

[9] = NCI Yeast Anticancer Drug Screen. Data for the cln2 rad14 strain (AID 165);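 further: 0% = growth equal to vehicle treated cultures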; settings: S. cerevisiae cln2 rad14 strain, stronger effect = higher value
Summary of the method: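 Yeast strain cln2 rad14, bearing defects in cell cycle control and DNA repair, serves as the test system; values reflect growth inhibition compared with vehicle.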

[10] = NCI Yeast Anticancer Drug Screen. Data for the bub3 strain (AID 167); settings: S. cerevisiae bub3 mutant strain, stronger effect = higher value
Summary of the method: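 Part of a panel of yeast mutants defective in DNA damage repair or cell cycle regulation. Each strain is grown with compound, and inhibition is calculated relative to solvent-treated cultures.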

[11] = NCI Yeast Anticancer Drug Screen. Data for the wt2 strain (AID 169);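 further: 0% = growth of vehicle-treated yeast cultures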; settings: S. cerevisiae wt2 strain growth inhibition, stronger effect = higher value
Summary of the method: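 Treated yeast vs. vehicle-treated yeast: growth inhibition determined.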

[12] = NCI Yeast Anticancer Drug Screen. Data for the mlh1 strain (AID 171);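 further: 0% = growth of vehicle-treated control cultures of the same strain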; settings: S. cerevisiae mlh1 strain growth inhibition, stronger effect = higher value
Summary of the method: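 A yeast strain with a defined genetic lesion serves as the test organism. Cultures receive compound or vehicle, and growth is measured.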

[13] = NCI Yeast Anticancer Drug Screen. Data for the mlh1 rad18 strain (AID 175); settings: S. cerevisiae mlh1 rad18 strain growth inhibition, stronger effect = higher value
Summary of the method: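 Steps: expose repair-defective yeast to compound; measure growth; express inhibition against vehicle-treated controls.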

[14] = NCI Yeast Anticancer Drug Screen. Data for the rad18 strain (AID 177); settings: S. cerevisiae rad18 mutant growth inhibition, stronger effect = higher value
Summary of the method: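 Measured value is growth inhibition of a yeast strain bearing a DNA repair alteration, referenced to vehicle-treated cells.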

[15] = at 5.0 µM (retest, dose inferred, filed as 0.5)
[16] = at 50.0 µM (retest, dose inferred, filed as 5.0)

Measured: growth inhibition

OC(c1ccc(Br)cc1)(c1cccs1)C1CC1 (stereo not given)
inactive: [1]; at 1.2 µM 13% | [1]; at 3.7 µM 21% | [1]; at 11.0 µM 57% | [2]; at 1.2 µM -19% | [2]; at 3.7 µM 3% | [2]; at 11.0 µM 17% | [3]; at 1.2 µM 3% | [3]; at 3.7 µM 35% | [3]; at 11.0 µM 27% | [3]; at 33.0 µM 17% | [4]; at 1.2 µM 3% | [4]; at 3.7 µM 21% | [4]; [15] 57% | [4]; at 11.0 µM 56% | [5]; at 1.2 µM 18% | [5]; at 3.7 µM 22% | [5]; [15] 61% | [5]; at 11.0 µM 53% | [6]; at 1.2 µM 5% | [6]; at 3.7 µM 13% | [6]; at 11.0 µM 27% | [7]; [15] -7% | [8]; at 1.2 µM 6% | [8]; at 3.7 µM 2% | [8]; at 11.0 µM 26% | [9]; [15] 45% | [10]; at 1.2 µM 38% | [10]; at 3.7 µM 48% | [10]; [15] 48% | [10]; at 11.0 µM 62% | [11]; at 1.2 µM -12% | [11]; at 3.7 µM 8% | [11]; at 11.0 µM 31% | [12]; at 1.2 µM -15% | [12]; at 3.7 µM 4% | [12]; at 11.0 µM 38% | [13]; [15] 46% | [14]; at 1.2 µM 1% | [14]; at 3.7 µM 24% | [14]; at 11.0 µM 54%
active: [1]; at 33.0 µM 92% | [1]; at 100.0 µM 87% | [2]; at 33.0 µM 97% | [2]; at 100.0 µM 96% | [3]; at 100.0 µM 91% | [4]; at 33.0 µM 94% | [4]; [16] 100% | [4]; at 50.0 µM 91.2% | [4]; at 100.0 µM 94% | [5]; at 33.0 µM 99% | [5]; [16] 100% | [5]; at 50.0 µM 93.2% | [5]; at 100.0 µM 97% | [6]; at 33.0 µM 97% | [6]; at 100.0 µM 97% | [7]; [16] 99% | [8]; at 33.0 µM 96% | [8]; at 100.0 µM 96% | [9]; [16] 99% | [10]; at 33.0 µM 94% | [10]; [16] 100% | [10]; at 100.0 µM 93% | [11]; at 33.0 µM 97% | [11]; at 100.0 µM 96% | [12]; at 33.0 µM 96% | [12]; at 100.0 µM 95% | [13]; [16] 100% | [13]; at 50.0 µM 92% | [14]; at 33.0 µM 94% | [14]; at 100.0 µM 91%
